Screen size: about 340,000 compounds; about 8,500 (2.5%) were called active. What follows is part of a selection rich in actives, with near analogues and random picks from the rest. A number with no mark means an inactive call.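 The calls were made as follows: active = melting temperature shift of at least 10% of the positive control shift, at one fixed dose; inactive = the rest.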

The experiment concerns Glutamate receptor ionotropic, NMDA 3A (GRIN3A) ligand-binding domain. Kind of experiment: NR3A LBD thermal stabilization by compounds – biophysical, differential scanning fluorimetry, uHTS, primary screen (AID 1259313). Particulars: at 25 µM, stronger effect = higher value, 0% = protein alone, 100% = glycine-bound protein. (In general: Differential scanning fluorimetry follows unfolding on heating by fluorescence.)
For `CC(=O)c1sc(N)nc1C`, the Tm shift relative to glycine control was 2.68%.

In the case of `COc1ccc(NC(=S)N2CCc3cc(OC)c(OC)cc3C2)cc1`, the Tm shift relative to glycine control was -0.36%. The value for `Cc1ccc(C)c(NC(=O)COC(=O)c2nn(C)c(=O)c3ccccc23)c1` was 0.34%; that for `CC1CN(C(=O)COC(=O)c2cccc(NS(=O)(=O)c3ccccc3)c2)CC(C)O1` (stereo unspecified) was 2.04%. The value for `Cc1ccc(-c2nn(-c3ccccc3)cc2C(=O)NCCCN2CCCC2=O)cc1` was -0.51%; that for `O=C(Nc1nc2ccccc2s1)c1ccc2c(c1)OCO2` was 12.1% (active).

Turning to `O=C(CCNC(=O)c1ccc(Br)cc1)Nc1cccc(S(=O)(=O)N2CCCCC2)c1`, the Tm shift relative to glycine control is -8.95%. The value for `NS(=O)(=O)c1ccc(CCNc2nc(C(F)(F)F)nc3ccccc23)cc1` was -7.08%; that for `COc1cc2ccccc2cc1C(=O)Nc1ccc(S(=O)(=O)Nc2cc(C)on2)cc1` was -5.06%. For `COC(=O)C1=C(C)N(C)C(C)=C(C(=O)OC)C1c1cccc(Br)c1` the value was 10.9% (active); for `Cc1cccc2nc(CNc3ccc(F)cc3)cn12`, -1.65%.

Consider `O=C(Nc1ccccc1)c1ccccc1NC(=O)C(F)(F)F`, for which the Tm shift relative to glycine control is -1.92%.

As for `NC(=O)c1oc2ccccc2c1NC(=O)Cc1ccccc1`, the Tm shift relative to glycine control was -1.3%. For the compound `Cc1ccc(-c2nn(-c3ccccc3)cc2C(=O)NC2CCC(O)CC2)cc1` (stereo unspecified), the Tm shift relative to glycine control was -1.68%.

Turning to `O=C(Cc1ccc(Cl)cc1)c1ccccc1`, the Tm shift relative to glycine control is -0.17%. With `Cc1ccc(NN=C2C(=O)OC(C)(C)OC2=O)c(C)c1`, the Tm shift relative to glycine control is -1.21%. The value for `Cc1ccc(C)c(OCc2cc(C(=O)N3CCN(c4cnccn4)CC3)no2)c1` was 4%. The value for `Cc1cc(=O)oc2cc(OCCC[n+]3ccccc3)ccc12` was -1.47%; that for `Cc1cc(Nc2ccc(Br)cc2)nc2ccccc12` was 45.6% (active); that for `CCOc1cnc(-c2c(-c3ccccc3Cl)noc2C)o1` was -1.94%. The value for `O=C(O)c1ccc([N+](=O)[O-])cc1Sc1ccsc1` was 1.67%; that for `O=C(Nc1ccccc1C(=O)Nc1ccncc1)c1ccc([N+](=O)[O-])cc1` was -13.8%; that for `O=C(c1cc2ccccc2o1)N1CCN(Cc2ccccc2)CC1` was 0.09%. For the compound `Cc1cc(Cl)nc(NC(=O)Nc2cccc(Cl)c2)n1`, the Tm shift relative to glycine control is -1.44%. The value for `COc1cccc(CNC(=O)CCC2CCCN(Cc3ccc(OC(F)F)cc3)C2)c1` (stereo unspecified) was 1.06%.

On to `Cc1ccc(O)c(NC(=S)NC(=O)COc2ccc(Br)cc2)c1`, for which the Tm shift relative to glycine control was 16.9% (active). The value for `COc1cccc(N(Cc2nnc3n2CCCCC3)C(=O)Nc2ccccc2F)c1` was 0.08%. The value for `CCc1ccc(NC(=O)C(=O)NNC(=O)c2cccs2)cc1` was -14.4%. In the case of `COc1ccccc1N(CC(=O)Nc1c(C)n(C)n(-c2ccccc2)c1=O)S(=O)(=O)c1ccccc1`, the Tm shift relative to glycine control was -1.61%. The value for `CCCCN(CC)C(=O)C1CCCN(S(=O)(=O)c2cccc3nsnc23)C1` (stereo unspecified) was -4.45%; that for `O=C(NC(Nc1nc2ccc([N+](=O)[O-])cc2s1)(C(F)(F)F)C(F)(F)F)c1ccccc1` was 6.26%. For the compound `Fc1cc(F)c2nc(Nc3nc4c(F)cccc4s3)sc2c1`, the Tm shift relative to glycine control is 17.3% (active). The value for `COC(=O)CN(C(=S)Nc1ccc(Cl)cc1)C1CC(=O)N(c2ccc(OC)cc2)C1=O` (stereo unspecified) was 1.51%. For `Cc1ccc(Nc2c(O)nc[nH]c2=O)cc1C` the value was -3.98%; for `Cc1cc(Cl)ccc1OCCCC(=O)NCc1ccccn1`, -3.24%. For `Cc1c(-c2ccccc2)n[nH]c1C(=O)N=Nc1c(O)[nH]c2ccccc12` the value was 13.9% (active); for `CNc1nccc(-c2ccc(Cl)cc2)c1C#N`, -0.74%; for `O=C(O)c1ccccc1N=N/C(=N/Nc1cc(S(=O)(=O)O)ccc1O)c1ccccc1`, 25.2% (active). Take `NC(=O)C1CCN(CC(O)CSc2ccc(F)cc2)CC1` (stereo unspecified): the Tm shift relative to glycine control is -0.69%. The value for `COC(=O)C1CCN(C(=O)c2ccc3oc(Cc4ccc(Cl)cc4)nc3c2)CC1` was 0.94%. For the compound `Cc1nn(-c2ccccc2)c2[nH]c(C(F)(F)F)cc(=O)c12`, the Tm shift relative to glycine control is -11.2%.

On to `C/C(Cc1ccccc1)=N\NC(=O)CNC(=O)c1ccc2c(c1)OCCO2`, for which the Tm shift relative to glycine control was 12.5% (active).

As to `Cc1nnc(NC2=NCCCCC2)o1`, the Tm shift relative to glycine control was -2%. The value for `Cc1ccc(NC(=O)CN(C)Cc2ccc(F)cc2)c([N+](=O)[O-])c1` was 12.7% (active); that for `COCC(C)n1c(SCC(=O)NC2CCCCC2C)nc2ccccc2c1=O` (stereo unspecified) was -0.26%; that for `O=C(CSc1ccccc1)Nc1ccc(C(=O)Nc2cccc(O)c2)cc1` was 29.4% (active). The value for `CCCOP(=O)(c1ccc(N(C)C)cc1)C(O)c1cc(OC)c(OC)c(OC)c1` (stereo unspecified) was 3.76%; that for `CCOc1ccc(N/C=C/C(=O)c2ccccc2)cc1` was -12.3%. For `COc1cc(CC(=O)NCc2cccs2)cc(OC)c1OC` the value was 2.82%.

Consider `O=[N+]([O-])c1cccc(/C=N/Nc2ncc(Br)cn2)c1`, for which the Tm shift relative to glycine control was -2.79%. Turning to `CN1CCN(C(=O)c2ccc(-c3ccc(Br)cc3)o2)CC1`, the Tm shift relative to glycine control is 1.11%.

With `CCOc1ccc2[nH]c3nc(SCC(=O)NC4CCCC4)nnc3c2c1`, the Tm shift relative to glycine control was -4.45%. The value for `CO[C@@H]1[C@@H](OC(N)=O)[C@@H](O)C(Oc2ccc3c(O)c(NC(=O)c4ccc(O)c(CC=C(C)C)c4)c(=O)oc3c2C)OC1(C)C` (stereo partly specified) was -12.2%; that for `NS(=O)(=O)c1ccc(NC(=O)COC(=O)c2c3c(nc4ccccc24)/C(=C\c2ccc4c(c2)OCO4)CCC3)cc1` was 38% (active); that for `CC(=O)[C@@]12O[C@@H]1C[C@H]1[C@@H]3CC[C@H]4C[C@@H](O)CC[C@]4(C)[C@H]3CC[C@@]12C` was 0%. For `Cc1ccc(COc2ccc(C(=O)NN)cc2)cc1` the value was -4.77%; for `COc1ccc(NC(=O)NCCN2CCN(c3ccc(C)cc3)CC2)c(Cl)c1`, -3.16%; for `COc1ccc(NS(=O)(=O)c2cc(NC(=O)CC(=O)c3ccc([N+](=O)[O-])cc3)ccc2C)cc1`, 24% (active). For `O=C(O)/C=C/c1ccc(OCCCF)cc1` the value was -1.35%; for `O=C(c1cc(-c2ccc(Cl)s2)nc2ccccc12)N1CCOCC1`, -0.91%. For `COc1ccc2[nH]c3c(c2c1)CCN1C(=O)C(CC(=O)NCCCN(C)C)C[C@H](C(=O)N2CCOCC2)[C@@]31CCC1CCCC1` (stereo partly specified), the Tm shift relative to glycine control is 0.34%. The value for `CC[C@]12c3[nH]c4ccc(OC)cc4c3CCN1C(=O)C(CC(=O)NCCN1CCOCC1)C[C@@H]2C(=O)N1CCN(C(=O)C2CC2)CC1` (stereo partly specified) was -2.01%; that for `COc1ccc(NC(=O)COC(=O)c2ccc(NS(=O)(=O)/C=C/c3ccccc3)cc2)cc1` was 20.6% (active); that for `COc1cccc(N2CC(C(=O)NCc3n[nH]c(=O)c4ccccc34)CC2=O)c1` (stereo unspecified) was -0.43%. The value for `COc1cc(CO)c(C2(CO)CCCC2)cc1OC` was -9.65%; that for `Cc1ccc(NC(=O)CSCC(=O)N2CCOCC2)cc1` was 1.21%; that for `CC(C)CNS(=O)(=O)c1ccc(C(=O)Nc2ccc3c(c2)OCO3)cc1` was -0.27%. Regarding `O=C(CCC(=O)Nc1ccccc1)N/N=C/c1ccccc1F`, the Tm shift relative to glycine control was 0.57%. With `Cc1csc2nc(O)c(C(=O)NCCN3CCOCC3)c(=O)n12`, the Tm shift relative to glycine control is 1.24%. For `CCOC(=O)C1=C(C)c2ccccc2OC1C(=O)OCC` (stereo unspecified) the value was 0.67%; for `N#Cc1ccccc1NC(=O)c1ccc2c(c1)OCO2`, -0.66%. On to `COc1ccc(CNC(=O)COc2cccnc2[N+](=O)[O-])cc1`, for which the Tm shift relative to glycine control is 1.77%. For `CCOC(=O)c1c(-c2cccc(C)c2)csc1NC(=O)c1c(-c2ccccc2)noc1C` the value was -0.48%; for `Cc1ccc(NC(=O)O/N=C/c2cccc([N+](=O)[O-])c2)cc1`, 15.8% (active). The value for `O=C(COc1nsnc1N1CCOCC1)Nc1ccccc1Cl` was 1.49%; that for `CC(C)c1cc(NCc2ccccn2)n2c(nc3ccccc32)c1C#N` was 1.69%. For `O=C(CN1CCOCC1)Nc1c2c(nc3c1CCC3)CCC2` the value was 10.2% (active); for `CC(C)c1ccc(Nc2ncccc2C#N)cc1`, -9.92%; for `COc1cc(OC)c(OC)cc1CN1CCN(C(=O)c2cccc3ccccc23)CC1`, -1.19%. For `CN1CCN(c2ccccc2NC(=O)COc2ccc(C3CCCCC3)cc2)CC1`, the Tm shift relative to glycine control is 2.39%.

`CCN1C(=O)[C@@H]2[C@@H](c3ccc(-c4cccc(Cl)c4)cc3)N3CCC[C@@]3(C(=O)OC)[C@@H]2C1=O`: the Tm shift relative to glycine control is -0.81%. The value for `Oc1ccccc1-c1cc(-c2ccc(Cl)cc2)n[nH]1` was 31% (active). `CCOc1cc(/C=C/C(=O)OCC(=O)NCCN2C(=O)CSC2=O)ccc1OCC(C)C`: the Tm shift relative to glycine control was 0.08%. For `Cc1ccc(Cc2cncc(O)c2)cc1S(=O)(=O)O` the value was 0.09%.

Take `c1ccc2cc3c(NCCN4CCOCC4)ccnc3cc2c1`: the Tm shift relative to glycine control is -8.16%. On to `CCOCCCNC(=O)C(=O)NCCCOCC`, for which the Tm shift relative to glycine control is -0.68%. `COc1ccc(C(CNC(=O)c2cc3c(s2)CCCC3)N2CCOCC2)cc1` (stereo unspecified): the Tm shift relative to glycine control is 53.2% (active). For `COc1ccc(CCNC(=O)c2ccc(NC(=O)CC3SC(N4CCCCC4)=NC3=O)cc2)cc1OC` (stereo unspecified) the value was 0.17%; for `CCN1CCN(c2nc(Nc3cc(OC)ccc3OC)nc(Nc3cc(OC)ccc3OC)n2)CC1`, -2.4%.

On to `COc1cccc(/C=N/Nc2cc(C)nc(-c3ccccc3O)n2)c1O`, for which the Tm shift relative to glycine control is 30.6% (active).

For `Cc1csc(=O)n1CCC(=O)OCC(=O)NNC(=O)c1ccc(Br)cc1`, the Tm shift relative to glycine control was -0.85%.

Source of the values: PubChem BioAssay AID1259313 (Sanford-Burnham Center for Chemical Genomics, 2017).
